# Assay results taken from ChEMBL document CHEMBL3988442, “University of Dundee, Small-Polar-MMV Screening Library” (2021).
# For some assays here: Potency and affinity values are given separately.
# Key:
# Parameters in all cases: scale not given: direction of the effect not stated beside the values
# [1] = molecular target: Protein translocase subunit SecA (Escherichia coli (strain K12)) (UniProt P10408); assay: Assay to Identify E. coli SecA ATPase Inhibitors; assay type: functional; conditions: 30 µM
# [2] = molecular target: T1, Ubiquitin-activating enzyme e1, putative (Leishmania donovani (strain BPK282A1)) (UniProt E9BSI1); assay: Leishmania donovani Ubiquitin Activating Enzyme (LdE1); assay type: functional; conditions: 30 µM
# T1 sequence (whole entry): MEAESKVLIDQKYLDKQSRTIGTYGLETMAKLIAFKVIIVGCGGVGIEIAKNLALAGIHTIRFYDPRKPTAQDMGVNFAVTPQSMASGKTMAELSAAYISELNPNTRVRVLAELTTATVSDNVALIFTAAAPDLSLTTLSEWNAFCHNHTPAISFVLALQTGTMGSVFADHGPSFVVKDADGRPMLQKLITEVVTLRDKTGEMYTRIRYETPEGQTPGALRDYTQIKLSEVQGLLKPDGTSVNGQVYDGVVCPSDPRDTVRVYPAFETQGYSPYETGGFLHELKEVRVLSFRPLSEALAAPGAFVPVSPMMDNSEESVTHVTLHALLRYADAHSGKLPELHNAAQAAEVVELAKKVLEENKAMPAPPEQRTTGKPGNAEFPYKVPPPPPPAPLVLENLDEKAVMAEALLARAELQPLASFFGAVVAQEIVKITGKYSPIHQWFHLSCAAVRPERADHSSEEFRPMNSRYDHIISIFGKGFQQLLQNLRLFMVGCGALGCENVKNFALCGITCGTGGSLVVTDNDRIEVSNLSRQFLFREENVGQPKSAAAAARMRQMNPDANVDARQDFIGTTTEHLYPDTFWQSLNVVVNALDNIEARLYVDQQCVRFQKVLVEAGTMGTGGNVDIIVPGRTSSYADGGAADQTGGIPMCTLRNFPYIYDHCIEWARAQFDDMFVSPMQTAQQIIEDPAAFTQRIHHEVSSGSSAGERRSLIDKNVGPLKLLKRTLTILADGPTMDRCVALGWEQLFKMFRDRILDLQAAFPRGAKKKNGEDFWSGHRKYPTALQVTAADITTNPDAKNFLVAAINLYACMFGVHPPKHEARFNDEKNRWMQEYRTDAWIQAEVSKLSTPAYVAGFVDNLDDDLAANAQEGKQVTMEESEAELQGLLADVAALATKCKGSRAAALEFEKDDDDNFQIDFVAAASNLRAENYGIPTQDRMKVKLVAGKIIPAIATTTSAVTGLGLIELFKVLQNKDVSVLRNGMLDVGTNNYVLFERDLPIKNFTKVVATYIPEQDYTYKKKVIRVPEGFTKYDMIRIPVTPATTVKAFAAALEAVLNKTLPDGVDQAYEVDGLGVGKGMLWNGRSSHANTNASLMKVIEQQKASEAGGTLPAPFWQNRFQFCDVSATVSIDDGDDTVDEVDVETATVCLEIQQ
# [3] = molecular target: AMP-activated protein kinase, AMPK (Homo sapiens) (UniProt P54646+O43741+P54619+Q9UGJ0+Q9Y478+Q13131+Q9UGI9); assay: AMP-dependent Kinase enzyme assay. An in vitro enzyme assay that detects ADP turnover that is directly proportional to AMPK activity. This uses naive AMPK that is activated during the assay with MK-8722; assay type: functional; conditions: 30 µM
# [4] = molecular target: Sialic acid-binding Ig-like lectin 9 (Homo sapiens) (UniProt Q9Y336); assay: Hs-Siglec9 ALPHAscreen SOP 20170721; conditions: 10 µM
# Trypanosoma cruzi = assay: Trypanosoma cruzi phosphomannomutase and mannose-1-phosphate guanylyltransferase assay; assay type: functional; conditions: 10 µM
# [5] = molecular target: T2, Arginase-2, mitochondrial (Homo sapiens) (UniProt P78540); assay: in vitro enzyme assay to detect the production of urea directly proportional to the activity of Arginase II; assay type: functional; conditions: 33.3 µM; also: in the data most compounds retested in dose-response had high values
# T2 sequence (whole entry): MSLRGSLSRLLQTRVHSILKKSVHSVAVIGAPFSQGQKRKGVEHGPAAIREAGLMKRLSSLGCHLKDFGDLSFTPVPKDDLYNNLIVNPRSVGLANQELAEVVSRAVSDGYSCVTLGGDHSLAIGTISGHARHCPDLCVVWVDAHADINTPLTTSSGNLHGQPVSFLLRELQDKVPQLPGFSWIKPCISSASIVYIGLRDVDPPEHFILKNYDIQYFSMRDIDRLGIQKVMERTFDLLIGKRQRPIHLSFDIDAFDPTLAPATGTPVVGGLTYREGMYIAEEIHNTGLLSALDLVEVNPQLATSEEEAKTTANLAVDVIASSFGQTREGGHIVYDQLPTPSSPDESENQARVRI
# [6] = molecular target: T3, Proteasome subunit beta (Trypanosoma cruzi) (UniProt O96673); assay: Trypanosoma cruzi proteasome chymotrypsin-like activity (TcProtChymo) assay.; also: in the data most compounds retested in dose-response had high values; assay type: functional; conditions: 9.37 µM
# T3 sequence (whole entry): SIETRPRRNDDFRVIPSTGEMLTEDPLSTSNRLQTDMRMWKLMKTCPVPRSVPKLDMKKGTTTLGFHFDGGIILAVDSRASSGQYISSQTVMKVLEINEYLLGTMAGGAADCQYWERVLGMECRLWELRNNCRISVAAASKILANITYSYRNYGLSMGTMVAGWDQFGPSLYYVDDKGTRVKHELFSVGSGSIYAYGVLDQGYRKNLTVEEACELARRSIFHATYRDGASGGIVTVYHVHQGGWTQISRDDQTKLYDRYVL
# Homo sapiens = species on record: Homo sapiens; assay: To identify inhibition of the IFN signalling (Jak-Stat) pathway via expression of an eGFP reporter gene under the control of an IFN-stimulated response element (ISRE) containing MxA promoter.; assay type: functional; conditions: 30 µM
# [7] = molecular target: T4, Tyrosyl-tRNA synthetase, putative (Trypanosoma cruzi (strain CL Brener)) (UniProt Q4DSP6); assay: Trypanosoma cruzi tyrosyl tRNA synthetase (TcYRS) _High Tyrosine SOP; assay type: functional; conditions: 30 µM; also: in the data most compounds retested in dose-response had high values
# T4 sequence (whole entry): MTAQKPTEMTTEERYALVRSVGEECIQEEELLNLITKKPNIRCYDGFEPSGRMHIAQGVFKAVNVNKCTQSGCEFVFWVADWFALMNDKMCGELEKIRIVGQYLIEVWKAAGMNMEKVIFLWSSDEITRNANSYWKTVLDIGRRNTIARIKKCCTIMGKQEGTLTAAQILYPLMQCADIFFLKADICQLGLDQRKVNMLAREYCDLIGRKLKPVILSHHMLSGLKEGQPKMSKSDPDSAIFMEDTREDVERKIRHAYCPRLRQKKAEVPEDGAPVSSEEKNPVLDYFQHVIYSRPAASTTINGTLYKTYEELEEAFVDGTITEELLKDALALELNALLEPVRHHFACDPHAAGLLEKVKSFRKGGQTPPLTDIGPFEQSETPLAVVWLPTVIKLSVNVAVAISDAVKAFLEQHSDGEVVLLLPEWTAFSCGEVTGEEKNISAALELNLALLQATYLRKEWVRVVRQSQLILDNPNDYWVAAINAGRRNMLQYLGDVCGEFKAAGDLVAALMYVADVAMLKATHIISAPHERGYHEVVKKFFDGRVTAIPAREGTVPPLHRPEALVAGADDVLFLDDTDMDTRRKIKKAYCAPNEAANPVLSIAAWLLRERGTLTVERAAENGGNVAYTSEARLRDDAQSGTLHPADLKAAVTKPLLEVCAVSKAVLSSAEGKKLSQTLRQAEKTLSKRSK
# [8] = molecular target: T4, Tyrosyl-tRNA synthetase, putative (Trypanosoma cruzi (strain CL Brener)); assay: Trypanosoma cruzi tyrosyl tRNA synthetase (TcYRS) SOP; assay type: functional; conditions: 30 µM
# [9] = molecular target: Chromo domain-containing protein 1 (Saccharomyces cerevisiae (strain ATCC 204508 / S288c) (Baker's yeast)) (UniProt P32657); assay: ScCHD-1 Enzyme Inhibition Assay; assay type: functional; conditions: 30 µM; also: in the data most compounds retested in dose-response had high values
# Sequence of Chromo domain-containing protein 1 (Saccharomyces cerevisiae (strain ATCC 204508 / S288c) (Baker's yeast)) (P32657 whole entry, the tested form may be a part): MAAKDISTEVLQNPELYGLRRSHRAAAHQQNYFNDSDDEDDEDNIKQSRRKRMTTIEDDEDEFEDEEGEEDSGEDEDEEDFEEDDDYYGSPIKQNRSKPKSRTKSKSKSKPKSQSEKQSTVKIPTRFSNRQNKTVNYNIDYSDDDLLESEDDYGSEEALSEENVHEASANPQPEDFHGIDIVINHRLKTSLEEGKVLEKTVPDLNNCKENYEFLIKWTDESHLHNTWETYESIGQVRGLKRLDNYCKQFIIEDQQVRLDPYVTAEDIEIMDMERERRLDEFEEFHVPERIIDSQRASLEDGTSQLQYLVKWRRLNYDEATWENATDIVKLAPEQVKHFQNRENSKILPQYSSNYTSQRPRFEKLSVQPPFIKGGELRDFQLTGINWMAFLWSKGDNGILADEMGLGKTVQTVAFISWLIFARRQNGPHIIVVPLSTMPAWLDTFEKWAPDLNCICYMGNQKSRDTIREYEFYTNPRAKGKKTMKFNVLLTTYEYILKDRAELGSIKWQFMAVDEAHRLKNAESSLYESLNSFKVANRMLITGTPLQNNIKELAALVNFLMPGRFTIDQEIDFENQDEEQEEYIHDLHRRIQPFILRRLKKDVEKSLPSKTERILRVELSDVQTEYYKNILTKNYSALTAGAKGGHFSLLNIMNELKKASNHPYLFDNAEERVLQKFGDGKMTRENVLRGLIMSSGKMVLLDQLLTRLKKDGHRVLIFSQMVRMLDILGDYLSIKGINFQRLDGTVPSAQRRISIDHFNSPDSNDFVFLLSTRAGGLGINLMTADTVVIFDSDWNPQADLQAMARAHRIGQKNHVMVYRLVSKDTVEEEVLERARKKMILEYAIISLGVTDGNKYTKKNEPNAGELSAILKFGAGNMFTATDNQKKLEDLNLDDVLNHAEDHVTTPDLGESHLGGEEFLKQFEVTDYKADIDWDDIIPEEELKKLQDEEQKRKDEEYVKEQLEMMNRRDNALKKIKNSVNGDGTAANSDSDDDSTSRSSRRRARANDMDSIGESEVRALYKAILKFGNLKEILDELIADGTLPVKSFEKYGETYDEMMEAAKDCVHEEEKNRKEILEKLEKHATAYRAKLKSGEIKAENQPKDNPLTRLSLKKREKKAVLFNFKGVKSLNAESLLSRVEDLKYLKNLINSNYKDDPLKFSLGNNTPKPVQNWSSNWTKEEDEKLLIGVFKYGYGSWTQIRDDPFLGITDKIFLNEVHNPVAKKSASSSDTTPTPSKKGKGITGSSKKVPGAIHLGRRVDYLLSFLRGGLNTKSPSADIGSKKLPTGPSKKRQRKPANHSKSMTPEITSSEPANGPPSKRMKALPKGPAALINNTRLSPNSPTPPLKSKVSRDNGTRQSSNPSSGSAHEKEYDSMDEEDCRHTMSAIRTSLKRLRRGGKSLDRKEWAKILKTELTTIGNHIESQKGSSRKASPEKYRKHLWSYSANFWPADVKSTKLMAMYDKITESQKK
# Sequence of Sialic acid-binding Ig-like lectin 9 (Homo sapiens) (Q9Y336 whole entry): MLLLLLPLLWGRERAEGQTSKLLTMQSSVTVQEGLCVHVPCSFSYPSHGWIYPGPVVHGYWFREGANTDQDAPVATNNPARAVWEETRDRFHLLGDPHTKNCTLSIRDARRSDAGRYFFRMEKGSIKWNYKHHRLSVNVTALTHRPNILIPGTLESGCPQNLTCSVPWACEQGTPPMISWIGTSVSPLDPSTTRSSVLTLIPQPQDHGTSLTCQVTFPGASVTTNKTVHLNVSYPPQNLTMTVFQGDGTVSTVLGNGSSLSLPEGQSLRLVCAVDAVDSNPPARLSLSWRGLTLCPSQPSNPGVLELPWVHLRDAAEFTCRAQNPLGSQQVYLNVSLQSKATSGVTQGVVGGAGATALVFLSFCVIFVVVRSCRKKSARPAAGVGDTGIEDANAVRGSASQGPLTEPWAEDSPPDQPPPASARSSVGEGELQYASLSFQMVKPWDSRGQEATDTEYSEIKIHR
# Sequence of Protein translocase subunit SecA (Escherichia coli (strain K12)) (P10408 whole entry): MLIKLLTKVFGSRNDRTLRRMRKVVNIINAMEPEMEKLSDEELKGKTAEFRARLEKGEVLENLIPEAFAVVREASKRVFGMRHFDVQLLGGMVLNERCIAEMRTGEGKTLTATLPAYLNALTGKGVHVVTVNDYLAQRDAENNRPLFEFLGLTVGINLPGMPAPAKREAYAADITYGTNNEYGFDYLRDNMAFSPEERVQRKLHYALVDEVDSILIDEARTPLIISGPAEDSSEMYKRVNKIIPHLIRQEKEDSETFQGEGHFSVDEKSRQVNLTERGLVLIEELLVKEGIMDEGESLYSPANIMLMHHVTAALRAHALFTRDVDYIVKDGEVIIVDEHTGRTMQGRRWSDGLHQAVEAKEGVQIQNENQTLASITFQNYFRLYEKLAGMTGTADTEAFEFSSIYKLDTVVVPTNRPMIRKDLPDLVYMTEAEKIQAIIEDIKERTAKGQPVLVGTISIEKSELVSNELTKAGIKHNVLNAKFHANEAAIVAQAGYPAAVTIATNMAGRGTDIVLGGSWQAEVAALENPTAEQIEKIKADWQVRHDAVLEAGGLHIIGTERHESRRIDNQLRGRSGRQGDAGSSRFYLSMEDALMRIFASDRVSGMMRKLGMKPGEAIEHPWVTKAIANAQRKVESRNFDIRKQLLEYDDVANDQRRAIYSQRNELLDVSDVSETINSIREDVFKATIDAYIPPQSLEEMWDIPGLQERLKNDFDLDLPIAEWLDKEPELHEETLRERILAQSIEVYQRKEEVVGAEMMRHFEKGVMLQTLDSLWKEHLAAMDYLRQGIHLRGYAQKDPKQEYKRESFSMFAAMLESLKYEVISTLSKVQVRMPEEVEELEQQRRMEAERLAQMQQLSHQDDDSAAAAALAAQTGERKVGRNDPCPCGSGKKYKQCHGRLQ
Structure (SMILES),Percent Effect [1] [%],Percent Effect [2] [%],Percent Effect [3] [%],Percent Effect [4] [%],Percent Effect (Trypanosoma cruzi) [%],Percent Effect [5] [%],Percent Effect [6] [%],Percent Effect (Homo sapiens) [%],Percent Effect [7] [%],Percent Effect [8] [%],Percent Effect [9] [%]
Cc1cc(NC(=O)CN2CCn3c(nnc3C3CC3)C2)n(C)n1,-3.7,-5.26,11.5,-1.43,-4.7,0,4.84,21.3,-0.49,0,3.45
Cc1nn(C)c(N2CCOCC2)c1CNCc1nccs1,-3.96,7.89,-1.27,5.34,9.4,4.21,9.86,3.23,3.43,17.1,-6.95
Cc1cnn(CC(C)NCc2nc(-c3cccnc3)no2)c1 (configuration not stated),-6.08,-1.39,-14,7.77,-4.76,-1.32,13,-8.09,7.37,5.13,-1.42
CN(Cc1ccco1)C(=O)[C@H]1CSCN1C(=O)OC(C)(C)C,-4.45,15.8,-5.01,13.2,5.7,-4.32,8.21,-0.327,4.43,13.6,-3.35
COc1cc(CNC2CCc3nc(C)nn3C2)cc2c1OCCO2 (configuration not stated),-2.1,7.89,-9.24,6.01,5.51,5.04,2.62,-11.3,2.46,11.1,-1.5
CCCNC(=O)CCC(=O)Nc1ccc(-n2cncn2)c(F)c1,-7,2.63,-2.96,4.31,-6.2,-2.68,-0.501,29.1,-0.49,0,-1.12
Cc1ncccc1Oc1nccnc1C1CCN(C(C)C)CC1,-6.52,6.76,1.33,5.77,0.593,-2.09,2.65,-0.668,-31.2,9.09,-19.2
Cc1cc(CNCc2c(C)nn(C)c2N2CCOCC2)no1,-3.31,10.5,-9.93,7.93,7.14,3.06,3.68,-11.7,3.43,19.5,-11
Cn1cc(C(=O)NC2CCN(C(=O)NCCSC(F)(F)F)CC2)cn1,-1.89,13.9,2.72,2.15,-1.13,-0.215,13,8.82,9.38,17.7,-19.9
Cc1cc(C2CCCN(C(=O)CN3CCN(C)CC3)C2)n[nH]1 (configuration not stated),-0.557,13.5,-4.16,2.41,2.32,-4.25,16.9,16.2,6.93,18.3,-5.49
O[C@H]1CCN(Cc2ccoc2)[C@H]1Cc1cccnc1,-6.91,0,3.99,-6.85,-1.16,-54.7,5.47,13.5,4.17,2.5,-9.55
CS(=O)(=O)c1ccc(CNCC2CCN(CCO)CC2)cc1,-6.48,0,-13.5,3.88,-4.9,-3.64,6.03,21.2,-2.15,-5,-3.22
O=C1N(Cc2ccccc2F)CCCC12CCN(C1CCSCC1)C2 (configuration not stated),-1.79,-8,-0.682,0.979,-1.46,3.65,8.37,-10.4,8.2,8.64,0.67
Cc1cc(C)n(CC2CCCN2C(=O)c2ccc3c(c2)nnn3C)n1 (configuration not stated),-3.73,8.22,-3.73,-4.94,-2.94,7.27,14.9,-9.03,3.23,7.5,-4.89
NC(=O)CN1CCCN(C(=O)c2ccn(-c3cccc(F)c3)n2)CC1,-1.81,6.94,-1.98,-6,-3.01,2.21,10.3,-17.8,-1.05,5.13,-0.989
CCOc1cccc(CNC(=O)NCC(O)c2cccc(F)c2)c1 (configuration not stated),-5.26,16.2,-2,22.6,5.75,-6.01,-1.44,29.2,7.39,23.5,-11.2
CCOc1cc(C)nc(N2CCN(Cc3nccn3C)CC2)n1,0.029,4.17,-6.46,13.8,0.875,12.4,11.2,4.49,5.26,7.69,-4.66
CCn1cc(Br)c(C(=O)NCc2cccnc2)n1,-2.44,7.79,-1.81,5.82,0.885,-9.65,19.3,3.08,7.53,16.1,-1.44
CCSCCNC(=O)C(c1cccc(F)c1)N(C)C (configuration not stated),-5.79,8.11,-0.968,-3.42,-4.44,-0.952,13.8,20.7,6.88,7.32,-3.55
CC(O)CN1CCN(C(=O)c2cnn(-c3ccccc3F)c2)CC1 (configuration not stated),-6,13.3,-6.53,24.2,5.75,15.6,9.59,10.4,-0.546,8.64,-7.25
CS(=O)(=O)NCC(=O)NC1CCc2nccn2C1 (configuration not stated),0.138,5.33,-3.96,-2.36,-7.69,1.56,12.7,2.1,4.92,8.64,-13.2
Cc1nnc(C(C)N2CCN(Cc3ccc4c(c3)OCO4)CC2)o1 (configuration not stated),-8,8.11,-13.4,7.45,-4.62,-4.01,-0.36,13.3,-0.493,-8.64,2.83
